Sampled rows, rich in hits. Any-hit rate of the full collection: about 0.51%.
FMDV antiviral – FMDV antiviral activity by firefly signal; 0.23% of 120,000 active; Potency, µM (highest dose often 57.5 µM), inactives show at the top dose activity change, negative = inhibition, usual class: inhibitors; FMDV antiviral cell assay, firefly luciferase signal; also: nearly all actives have a fitted effect of over 60% in size
FMDV RLuc – FMDV antiviral activity by Renilla signal; AID 1745857; FMDV replicon cells, Renilla luciferase signal; Potency, µM (top dose mostly 57.5 µM), for inactives: at the top dose activity change, negative = inhibition, usual class: inhibitors; 0.32% of 120,000 active; also: nearly all actives have a fitted effect of over 55% in size
An asterisk follows results filed as active; ? = inconclusive; [ ] = remark or other dose. Calls follow the shape of the full dose curve. % is scaled to controls: 0 for no effect and ±100 for the full control effect; potency is read from the fitted curve at half-maximal effect.

SMILES	FMDV antiviral	FMDV RLuc
CCCNC(=O)COC(=O)c1nn(Cc2ccccc2)c(=O)c2ccccc12	46%	0%
Cc1ccccc1C(=O)N1CCN(c2ccc(NC(=O)c3ccc4c(c3)OCCO4)cc2)CC1	?	16µM*
CNc1c(NC(=O)Nc2ccccc2Cl)c(=O)oc2ccccc12	4%	1%
CNc1oc(-c2ccccc2OC)nc1S(=O)(=O)c1ccc2c(c1)OCCO2	5%	161%
CC(C)CNC(=O)c1cc2cc(N(C)S(C)(=O)=O)ccc2s1	44%	?
CCCCCCNc1nc2c(c(=O)n(C)c(=O)n2C)n1Cc1cccc(C)c1	0%	-7%
COc1ccc(Cc2nnc3n2N(C(C)=O)C(c2ccc(Cl)c(Cl)c2)=C(C(C)=O)S3)cc1	2%	1%
O=C(Nc1ccc(-n2cccn2)c(F)c1)C1CCN(C(=O)c2ccco2)CC1	-7%	-19%
Cc1cc(C(=O)NCc2ccco2)c2cccc(-c3ccccc3)c2n1	-13%	-4%
CCn1c2c(c(=O)n3ncc(C(=O)Nc4cc(Cl)ccc4OC)c13)CN(Cc1ccc(OC)cc1)CC2	-21%	11%
Cc1ccc(NC(=O)c2ccc3c(c2)NC(=O)c2ccccc2S3)cc1	?	6.3µM*
O=C(O)c1cc(NCc2ccccc2OCc2ccccc2)ccc1N1CCOCC1	6%	35%
C=C(C)COc1ccc2c(C)c(CCC(=O)NCc3ccc(S(N)(=O)=O)cc3)c(=O)oc2c1	4.5µM*	7.1µM*
Cc1ccc(NC(=O)CSc2nnc(C)n2C)c(Cl)c1	22%	0%
COc1ccc(C)cc1NC(=O)Cn1c(=O)oc2cc(S(=O)(=O)N3CCCCC3)ccc21	11%	13%
Cc1cc(C(C#N)c2ccc(Cl)cc2)c(Cl)cc1NC(=O)c1cc(I)cc(I)c1O (stereo not drawn)	-31%[11.5 µM]	11µM*
CC(NC(=O)c1ccc(NC(=O)C2CC2)s1)c1ccc(Cl)cc1 (stereo not drawn)	2%	28%
Cc1ccc(Cl)cc1-n1ncc2c(=O)n(CC(=O)Nc3ccc(F)cc3Cl)cnc21	-4%	2%
COC(=O)COc1cccc(N)c1	-4%	1%
O=S(=O)(Nc1nc2ccccc2nc1Nc1ccccc1)c1ccc(Cl)s1	4.5µM*	?
CCCn1c(-n2nc(C)cc2C)nc2c1c(=O)n(CCc1ccccc1)c(=O)n2C	-24%	?
Cc1ccccc1Cn1cnc(NS(=O)(=O)c2c(C)n[nH]c2C)n1	4%	-5%
CS(=O)(=O)N1CCc2cc(C(=O)c3cc4cc(Br)ccc4o3)ccc21	20µM*	2%
Cc1ccc(NC(=O)CCc2ccc(C#N)cc2)nc1	31%	31%
CCCCc1ccc(NC(=S)N(Cc2ccccc2)Cc2ccccc2)cc1	7%	50%
SMILES	FMDV antiviral	FMDV RLuc
CCOc1ccc(-c2nnc(SCC(=O)Oc3ccccc3)o2)cc1	3.5µM*	-4%
COc1ccc(-c2c(C)oc3cc(OS(=O)(=O)c4ccc(C)cc4)ccc3c2=O)cc1	3.2µM*	2.2µM*
CCCC(=O)Oc1ccc2c(=O)c(Oc3cc(C)cc(C)c3)coc2c1	7%	14%
Cc1cc2oc(C(=O)N3CCOC34CCN(C)CC4)cc(=O)c2cc1C	2%	-8%
N#Cc1c(NC(=O)c2ccnn2C(F)F)sc2c1CCCCC2	?	5µM*
Cc1cc(C)cc(-n2ccnc2SCC(=O)Nc2cccc3ccccc23)c1	2%	13%
CC(CO)NC(=O)CSc1nc(-c2ccccc2)c(-c2ccccc2)o1 (stereo not drawn)	-2%	17%
O=c1cc(CN2CCN(CCO)CC2)c2cc(Cl)c(O)cc2o1	7%	-5%
O=C(CSc1nc(=O)n(Cc2cccnc2)c2c1CCC2)Nc1cccc(Cl)c1	-3%	19%
Cc1ccc(CNS(=O)(=O)c2ccc(-c3cnc(C4CC4)o3)cc2)cc1	-18%	18%
Cc1ccc(C)c(Cn2c(N3CCN(Cc4ccccc4C)CC3)nc3c2c(=O)[nH]c(=O)n3C)c1	9%	4%
O=c1[nH]c(=O)n(Cc2ccccc2)c2c1C(C(F)(F)F)(C(F)(F)F)N=C(c1cccs1)N2	20µM*	?
O=C(Nc1ccc(Cl)c(C(F)(F)F)c1)c1ccc(Cl)cc1Cl	22%	?
CCC(C)c1ccc(-c2csc(NC(=O)c3cnc4c(c3)c(=O)n(C)c(=O)n4C)n2)cc1 (stereo not drawn)	119%	-8%
CCc1ccc(C(=O)Nc2ccc3oc(C)nc3c2)cc1	-18%	10µM*
COc1ccc(CNc2cc(-c3ccc(OC)cc3)nc3nncn23)cc1	-17%	-21%
N#Cc1c(NC(=O)c2cc(=O)c3ccccc3o2)sc2c1CCCC2	138%	1%
CCOc1ccc(-c2nc(CSCC(=O)N3CCN(c4ccc(F)cc4)CC3)c(C)o2)cc1	-1%	-5%
CCOc1cc(N)c(C#N)cc1OCC	11%	20%
Cc1nc(-c2ccc(CCNC(=O)c3nccnc3N)s2)cs1	26%	?
COC1C(O)C(C)OC(OC2CCC3(C)C(CC[C@@H]4[C@@H]3CCC3(C)C(C5=CC(=O)OC5)C(O)CC43O)C2)C1O (stereo partly drawn)	2.2µM*	5.6µM*
Cc1cc(Nc2ccccc2)nc(Nc2ccc(NC(=O)c3ccc(Cl)cc3)cc2)n1	14µM*	13µM*
COc1ccc(NC(=O)Nc2ccc(-c3nnc(-c4ccccc4)o3)cc2)cc1F	127%	7%
COc1cc(CC(=O)Oc2ccccc2Br)cc(OC)c1OC	-11%	9%
C=CCOc1ccc(/C=C(\C)[N+](=O)[O-])cc1OC	?	32µM*
SMILES	FMDV antiviral	FMDV RLuc
O=C(Nc1ccccc1F)NC1(C(F)(F)F)Oc2ccccc2O1	49%	16%
O=[N+]([O-])c1ccc(N/N=C/c2c[nH]c3ccccc23)c(S(=O)(=O)Nc2ccc(Cl)cc2)c1	25µM*	-93%
O=C(/C=C/c1cccnc1)c1ccc2c(c1)OCCCO2	0%	0%
O=C1c2ccccc2NC(c2cc3ccccc3[nH]c2=O)N1C1CC1 (stereo not drawn)	8%	-6%
COc1ccc(Nc2cc(C)nc(Nc3ccc(NC(=O)C4CCCCC4)cc3)n2)cc1	?	28µM*
O=C(Cn1nc(-c2cccs2)c2ccccc2c1=O)Nc1ccc(N2CCCCC2)cc1	4%	1%
Cc1c(O)ccc2c(CN3CCN(c4cccc(C(F)(F)F)c4)CC3)cc(=O)oc12	13µM*	13µM*
COc1ccc2[nH]c(C)c(CCNCc3cccc(F)c3)c2c1	4%	36%
CCS(=O)(=O)c1ncc(Cl)c(C(=O)N(Cc2ccccc2)C2CCS(=O)(=O)C2)n1 (stereo not drawn)	?	25µM*
Cc1ccc(-c2ccc(=O)n(Cc3noc(C(=O)NCc4ccco4)n3)n2)cc1	1%	72%
COC(=O)c1ccccc1NC(=O)CN1C(=O)CN=C(c2ccccc2Cl)c2cc(Cl)ccc21	-29%	-10%
CCC(CC)c1nnc(NC(=O)c2ccc(Cl)c(S(=O)(=O)N3CCc4ccccc43)c2)s1	-15%	-22%
O=C(Nc1cccc(Br)c1)Nc1ccc2c(c1)N(C(=O)c1ccccc1)CC2	?	14µM*
Cc1nc(C)c(-c2ccc(SCC(=O)Nc3ccc(C)c(F)c3)nn2)s1	3%	2%

Bioassay records as filed in PubChem.
